# In all, about 48,000 compounds went through this assay and about 13,000 (27%) showed an effect of 50% or more. Some of the results follow.
# System: Wolbachia pipientis
# Assay: Anti-Wolbachia Cell-Based Screen
# Format: functional
# Set-up: scale not given: in the data most compounds retested in dose-response had high values
# Conditions: 5 µM
row,SMILES,Percent Effect
1,CCn1ncc(Br)c1CN(C)S(=O)(=O)c1ccc(C)cc1,6.609%
2,Cc1nnc(NC(=O)CN2CCc3nn(C)c(=O)cc3C2)s1,86.83%
3,COC(=O)[C@@H](NC(=O)Nc1ccc(C(C)=O)cc1)C(C)C,115.5%
4,Cc1n[nH]c(C)c1CNCC(O)c1cccc(Cl)c1.Cl (stereo unspecified),7.117%
5,Cc1nc(C)n(C2CCCN(C(=O)c3csc(C(C)C)n3)C2)n1 (stereo unspecified),-3.924%
6,CC(C(=O)O)N1CCc2onc(-c3ccc4c(c3)OCO4)c2C1 (stereo unspecified),-4.68%
7,CCN(Cc1cc(Br)ccc1F)C(=O)C(C)NC(N)=O (stereo unspecified),-3.713%
8,O=C1CCN(C(=O)NCCc2c[nH]c3ccc(Cl)cc23)CCN1,98.23%
9,Cc1ccc(-n2ccnc2)c(C(=O)NCCOCC(F)(F)F)c1,1.401%
10,Cc1csc([C@@H]2C[C@@H]3CCN(C(=O)c4cnccn4)C[C@H]3O2)n1,-0.1445%
11,CCNc1ncc(C(=O)N[C@H]2CC[C@H](n3cnnc3)CC2)cn1,-5.329%
12,Cc1occc1CN(C)Cc1nc2c(cnn2C)c(=O)[nH]1,0.5275%
13,CN(C)C(=O)C1CN(Cc2ccc(C#N)cc2F)c2ccccc2O1 (stereo unspecified),-1.206%
14,Cc1ncc2c(n1)CN(Cc1nnc(Cc3ccccc3)o1)CC2,5.635%
15,COc1cccc(C2(NC(=O)CCNC(C)=O)CC2)c1,-8.972%
16,CN1CCC(n2nc(Cc3cccc(Cl)c3)nc2Cn2ccnc2)CC1,-3.422%
17,CS(=O)(=O)c1cc(Cl)cnc1C1CCCN(C(=O)C2CCOCC2)C1 (stereo unspecified),120.4%
18,Cc1ccc(Br)c(S(=O)(=O)NCc2cnn(C)c2)c1,-6.157%
19,CCO[C@@H]1C[C@H]2CN(S(=O)(=O)c3cccs3)CCN2C1.O=C(O)C(F)(F)F,-4.424%

row,SMILES,Percent Effect
1,CCc1n[nH]c(C(=O)NCCn2nccc2C)c1C,177.1%
2,CCc1nnc2n1CCN(C(=O)CN(C)C1CC1)C2,84.19%
3,Cc1ncsc1CN(C)C(=O)C(CC(C)C)N1CCCCC1=O (stereo unspecified),12.62%
4,O=S(=O)(NCC1(O)CCOc2ccccc21)c1ccc(Cl)s1 (stereo unspecified),-0.7436%
5,COCCN1CCN(C(=O)c2cc(C(C)C)on2)[C@H]2CS(=O)(=O)C[C@H]21,8.676%
6,COc1ccccc1CN(C)c1nccc(-c2cn(C)nc2C)n1,-7.113%
7,CCCn1ncc(C(=O)N2CCN(C3CCSCC3)CC2)c1C,7.373%
8,O=S(=O)(NC1CCC2(CC1)OCCO2)c1ccccc1Br,-6.742%
9,Cc1ccc(CNC(=O)Cc2c(C)nc3c(c2C)c(=O)[nH]n3C)cc1,114.9%
10,COCCn1nc(C(=O)N(C)Cc2ccc3ccccc3c2)ccc1=O,98.47%
11,Cc1cc(C)c2cc(C(=O)N3CCN(Cc4ccco4)CC3)[nH]c2c1,21.49%
12,CC(C)N1CCC(C(=O)N(C)C(C)c2ccon2)CC1 (stereo unspecified),-1.072%
13,c1ncc2c(n1)CN(c1ncnc3[nH]ccc13)CC2,97.2%
14,Nc1nc(N2CCCCCC2)ncc1C(=O)NCc1ccc(F)c(Cl)c1,114.6%
15,Cn1ncnc1-c1ccnc(NCc2ccccn2)n1,-1.94%
16,Cc1cc(C)n(CC(C)CNC(=O)N(C)Cc2cc(C)on2)n1 (stereo unspecified),9.156%
17,CSCC(=O)N1C[C@H]2CC[C@@H]1CN(Cc1ccccc1)C2,-24.58%
18,Fc1ccccc1CN1C[C@@H]2CN(Cc3cccnc3)CCO[C@@H]2C1.O=C(O)C(F)(F)F.O=C(O)C(F)(F)F.O=C(O)C(F)(F)F,0.8548%
19,O=C(O)C(F)(F)F.O=C1CC2(CCN(CC3CC3)C2)CN1c1ccc2c(c1)OCO2 (stereo unspecified),-8.293%

row,SMILES,Percent Effect
1,CCCN(C1CCc2ccccc2C1)S(C)(=O)=O (stereo unspecified),-12.4%
2,CCn1ncc2c1C(COCC1CC1)N(Cc1cnn(C)c1)CC2.O=C(O)C(F)(F)F.O=C(O)C(F)(F)F.O=C(O)C(F)(F)F (stereo unspecified),-14.36%
3,CCN(CC(=O)NC)S(=O)(=O)N1CCCCC1,6.131%
4,c1coc(CN2CCC3(CC2)CC(N2CCCC2)CO3)c1 (stereo unspecified),-47.38%
5,O=C(O)C(c1ccc2c(c1)OCO2)N1CCCCCC1 (stereo unspecified),23.77%
6,O=C(CCOc1ccccc1)NS(=O)(=O)Cc1ccccc1,-5.15%
7,Cn1c(CN2CCOCC2)nnc1C1CCCN(CC(N)=O)C1 (stereo unspecified),-18.54%
8,COc1cccc(OC)c1OCCN1C(=O)CCNC1=O,70.56%
9,O=S(=O)(NCc1cc2n(n1)CCNC2)c1ccc(OC(F)(F)F)cc1,12.96%
10,Oc1ccc(Br)c(CNc2cccc(-c3nnc[nH]3)c2)c1,-21.72%
11,Cc1ccc(C(=O)O)cc1S(=O)(=O)Nc1nn(-c2ccccc2)cc1C,-18.22%
12,Cc1cc(C)n(C2CCCN(C(=O)CCc3nccs3)C2)n1 (stereo unspecified),95.16%
13,O=C(Nc1ccccc1Cn1cncn1)C1CCN(C2CCCCC2)C1 (stereo unspecified),-3.545%
14,CC(CNS(=O)(=O)CCCC#N)c1ccsc1 (stereo unspecified),-6.761%
15,Cc1nn(C)c(C)c1NC(=O)CN1CCc2c(nc(C3CC3)n2C)C1,-19.95%
16,O=C(O)C(F)(F)F.c1csc(CN2CCC3(CCOCC3COCC3CC3)CC2)n1 (stereo unspecified),99.84%
17,Cc1cccc(CN2CCc3ncnc(C4CC4)c3CC2)n1.O=C(O)C(F)(F)F,113.1%
18,O=C(c1ccccc1OCC1CC1)N1CCCC(n2ccnc2)C1 (stereo unspecified),8.934%
